The values below come from PubChem BioAssay (NCI).

Assay in all cases: NCI-60 one-dose screen, 48 h (100 = growth as untreated, 0 = no growth, -100 = all killed)
Assay [1] has as its system SK-MEL-2 melanoma. The note with it: 10 µM unless noted.
For assay [2], the system named is EKVX NSCLC. The note with it: 10 µM unless noted.
The subject of assay [3] is SN12C renal. The note with it: 10 µM unless noted.
The test system of assay [4] is UO-31 renal. As to conditions: 10 µM unless noted.
In assay [5] the test system is TK-10 renal. The note with it: 10 µM unless noted.
Assay [6] relates to ACHN renal. The note with it: 10 µM unless noted.
For assay [7], the system named is CAKI-1 renal. As to conditions: 10 µM unless noted.
In assay [8] the test system is A498 renal. The note with it: 10 µM unless noted.
The subject of assay [9] is CCRF-CEM leukemia. The note with it: 10 µM unless noted.
Assay [10] concerns MOLT-4 leukemia. As to conditions: 10 µM unless noted.
The subject of assay [11] is SR leukemia. The note with it: 10 µM unless noted.
Assay [12] relates to RPMI-8226 leukemia. The note with it: 10 µM.
For assay [13], the system named is OVCAR-8 ovarian. As to conditions: 10 µM unless noted.
The test system of assay [14] is OVCAR-5 ovarian. As to conditions: 10 µM unless noted.
In assay [15] the test system is OVCAR-4 ovarian. The note with it: 10 µM unless noted.
The test system of assay [16] is IGROV1 ovarian. As to conditions: 10 µM unless noted.
The subject of assay [17] is OVCAR-3 ovarian. As to conditions: 10 µM unless noted.
Assay [18] concerns HS 578T breast. As to conditions: 10 µM unless noted.
In assay [19] the test system is NCI/ADR-RES ovarian. The note with it: 10 µM unless noted.
The test system of assay [20] is SK-OV-3 ovarian. As to conditions: 10 µM.

Compounds without any hit were thinned out: in the full panel of roughly 83,000, 20% have a hit.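 Activity criterion: percent growth below 10, measured after cells in 96-well plates were exposed to a single compound concentration for 48 hours.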 A number with no mark means an inactive call. Calls of active or inactive are those of the source.

In the case of `Cc1cc(C)c(S(=O)O)c(C)c1`, the growth in assay [1] is 97.8%; in assay [2], 105%; in assay [3], 108%; in [4], 110%; in assay [5] it was 104%; in assay [6], 103%. Besides, the growth in [7] is 99%; in assay [8], 92.7%; in assay [9], 94%; in assay [10] it was 109%; in assay [11] it was 102%; in assay [12], 102%. For the same molecule, the growth is 115% in assay [13]; 114% in [14]; 111% in [15]; 129% in assay [16]; 120% in assay [17]; 104% in [18]. Besides, in [19], the growth is 97%.

With `O=[N+]([O-])c1ccc(C=C2C(Cl)=C(Cl)C(Cl)=C2Cl)cc1`, the growth is 102% in [1]; 91.6% in assay [2]; 52.3% in assay [3]; -19.8% (active) in [4]; 28.3% in assay [5]; 45.5% in assay [6]. The growth was 53% in [7]; 104% in assay [8]; 15.7% in assay [9]; 5.43% (active) in assay [10]; -1.36% (active) in assay [11]; 11.4% in [12]. For the same molecule, the growth in assay [13] is 22.4%; in [14] it was 112%; in [15], 54.5%; in [20] it was 115%; in [17], -17% (active); in assay [18], -13.4% (active).

For the molecule `COc1cc(C2CC(=O)Nc3c2ccc2ccccc32)cc(Br)c1OC` (configuration not stated), the growth in assay [1] was 8.51% (active); in assay [2], 38.9%; in assay [3], 50.2%; in assay [4] it was 27.2%; in assay [5], 34.4%; in assay [6] it was 45.9%. For the same molecule, the growth is 27.1% in [7]; 7.93% (active) in assay [8]; -25.7% (active) in assay [9]; 10.6% in [10]; -6.32% (active) in assay [11]; -13.1% (active) in [12]. The growth in assay [13] is 27.7%; in [15] it was 41%; in assay [20] it was 2.95% (active); in [16], 32.4%; in [17], -26.3% (active); in assay [18] it was 14%. For the same molecule, the growth in assay [19] was -10.7% (active).

Regarding `Cc1nn(CC(=O)O)c2c1C(=O)CC(C)(C)C2`, the growth in assay [1] was 113%; in assay [2] it was 105%; in assay [3] it was 101%; in assay [4], 74%; in assay [5] it was 89.9%; in assay [6] it was 126%. The growth in assay [7] was 97.4%; in assay [8] it was 97.8%; in assay [9] it was 99.6%; in [10], 81.1%; in assay [12] it was 99.2%; in assay [13], 104%. Moreover, the growth in assay [15] is 101%; in assay [20], 101%; in assay [16], 94.1%; in [17] it was 110%; in [18], 102%; in assay [19], 99.5%.

Regarding `O=C(COc1ccc(/C=C2\CSc3ccccc3C2=O)cc1)c1ccc(Cl)cc1`, the growth is 95.1% in [1]; 122% in [2]; 103% in assay [3]; 89.8% in assay [4]; 113% in assay [5]; 99% in assay [6]. In addition, the growth in assay [7] is 96.5%; in [8] it was 105%; in assay [9] it was 93.9%; in assay [11], 93.1%; in [12], 95.8%; in [13], 110%. Besides, the growth in assay [15] was 107%; in assay [20], 107%; in [17] it was 96%; in assay [18], 109%.

Consider `FC(F)(F)c1ccc2c(c1)n1cnnc1c1nncn21`, for which the growth is 112% in assay [1]; 94.4% in [2]; 106% in [3]; 87.6% in assay [4]; 100% in assay [5]; 112% in assay [6]. In addition, the growth was 97% in [7]; 94.7% in assay [8]; 96.4% in [10]; 84.1% in assay [11]; 95.2% in [12]; 110% in [14]. Besides, the growth was 111% in assay [15]; 109% in assay [20]; 119% in assay [16]; 117% in assay [17]; 113% in assay [19].

Regarding `O=C(N/N=C/c1ccc(F)cc1)c1[nH]c2ccc(I)cc2c1-c1ccccc1`, the growth in assay [1] was 71.9%; in assay [2], 5.92% (active); in assay [3] it was 32.6%; in assay [4], 46%; in assay [5] it was 65.2%; in [6], 36%. The growth in [7] was 5.08% (active); in assay [8], 39.1%; in assay [9], 39.2%; in assay [10], 72.5%; in assay [12], 22%; in assay [13] it was 45.5%. The growth is 37.2% in assay [15]; -1.53% (active) in [20]; 23.8% in assay [16]; 5.48% (active) in [17]; 51.8% in assay [18].

On to `CCOc1ccc(-c2cnnn2-c2nonc2-n2cccc2)cc1`, for which the growth in [1] was 18.3%; in [2], 60.9%; in assay [3], 40.1%; in assay [4], 29.8%; in [5] it was 45.3%; in assay [6] it was 47.3%. Moreover, the growth in assay [7] was 46.4%; in assay [8], 18.7%; in assay [10] it was 8.83% (active); in assay [11], 1.35% (active); in assay [12], 12.5%; in assay [13] it was 25.9%. Moreover, the growth in assay [14] was 41.1%; in assay [15] it was 39.6%; in [20], -1.75% (active); in assay [16], 36.5%; in assay [17] it was -37.1% (active); in assay [19], -5.39% (active).
